# Screens deposited in PubChem by several laboratories.
# Rows were chosen to be rich in hits. Some 4.2% of all compounds tested hit in one or more screens of this group.
# AHR activator – activates the human aryl hydrocarbon receptor | P35869 | activation, % at 5 µM | AHR-responsive luciferase reporter cells, luminescence | actives 2.5% (n = 320,000); in the data active means activation above about 47%;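 further: 0% = vehicle wells and 100% = reference agonist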
# Target sequence (P35869 whole entry, looked up): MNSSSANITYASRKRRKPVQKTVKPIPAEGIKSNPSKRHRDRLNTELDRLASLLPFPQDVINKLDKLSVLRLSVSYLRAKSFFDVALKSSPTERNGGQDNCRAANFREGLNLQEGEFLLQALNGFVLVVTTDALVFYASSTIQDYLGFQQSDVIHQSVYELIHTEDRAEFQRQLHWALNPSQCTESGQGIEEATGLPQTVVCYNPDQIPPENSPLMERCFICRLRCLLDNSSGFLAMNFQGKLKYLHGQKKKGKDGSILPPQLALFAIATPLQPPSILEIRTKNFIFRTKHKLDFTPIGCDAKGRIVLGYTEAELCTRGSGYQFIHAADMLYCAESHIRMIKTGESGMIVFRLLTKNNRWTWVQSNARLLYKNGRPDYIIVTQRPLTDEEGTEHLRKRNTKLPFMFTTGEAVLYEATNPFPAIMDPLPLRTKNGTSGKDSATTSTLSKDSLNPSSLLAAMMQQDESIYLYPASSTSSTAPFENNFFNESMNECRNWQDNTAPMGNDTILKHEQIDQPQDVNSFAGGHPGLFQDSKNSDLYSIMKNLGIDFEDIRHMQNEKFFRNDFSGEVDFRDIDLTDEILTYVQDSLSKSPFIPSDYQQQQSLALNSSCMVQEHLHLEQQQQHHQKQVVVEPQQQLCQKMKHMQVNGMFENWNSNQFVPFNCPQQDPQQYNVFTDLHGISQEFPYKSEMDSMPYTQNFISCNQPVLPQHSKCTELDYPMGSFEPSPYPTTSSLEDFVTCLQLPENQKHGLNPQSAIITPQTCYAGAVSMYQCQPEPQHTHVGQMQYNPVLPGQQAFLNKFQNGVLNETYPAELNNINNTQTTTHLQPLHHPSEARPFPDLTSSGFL
# esBAF inh – blocks esBAF chromatin remodeling in mouse ES cells; Bmi1-luciferase knock-in reporter, 24 h; 100% = twice the neutral-well signal; reporter increase, % at 12.5 µM; actives 2% (n = 350,000); AID 602393; in the data active means activation above about 40%; inconclusive means no clear call, values can overlap the other calls;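 further: 0% = median of the plate's neutral control wells and 100% = double that signal; a rise in the Bmi1 reporter signal indicates esBAF inhibition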
# Wnt act – activates Wnt/beta-catenin signaling in a reporter cell assay; AID 743398; activation, % at 9.35 µM; activator, plate reader; actives 1.2% (n = 300,000); in the data active means activation above about 30%, passing the limit was not always enough; inconclusive means no clear call, values can overlap the other calls;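 further: 0% = neutral control wells and 100% = positive control wells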
# GAA850 FXN act – activators of GAA850 frataxin (FXN) promoter; actives 0.56% (n = 360,000); HEK293 lucGAA850 FXN promoter luciferase reporter, 24 h; percent of 10 µM SAHA response; activation, % at 6 µM;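 active means activation above the average of all compounds screened plus 3 SD, cutoff fixed separately per campaign, cut at about 7.5% in these data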;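 further: 0% = DMSO wells and 100% = 10 µM SAHA wells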
# MITF TRPM1 HTS – MITF TRPM1 promoter activation in melanoma cells; activation, % at 12.5 µM; actives 0.75% (n = 300,000); SK-MEL-5 TRPM1-promoter luciferase, 24 h; % of positive control, neutral wells = 0;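 active means mean activation of at least 80% with every replicate also reaching 80%; inconclusive means mean reaches 80% but some replicate falls short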;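 further: 0% = neutral control wells and 100% = parthenolide positive control wells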
# Numbers without * were called inactive; ? = inconclusive; / = no result shown.
SMILES,AHR activator,esBAF inh,Wnt act,GAA850 FXN act,MITF TRPM1 HTS
COc1ccc(-c2cc(C(=O)NC3CCCCC3)no2)cc1OC,-1,1,-4,1,7
C[C@H]1CN([C@@H](C)CO)C(=O)c2cccc(NS(=O)(=O)c3cccs3)c2O[C@H]1CN(C)CC1CC1,/,-3,/,/,/
CCOC(=O)Cc1csc(NC(=S)NC(=O)CC(C)C)n1,-1,4,/,0,-2
O=C(Nc1ccccc1F)N1C[C@H]2[C@@H](c3ccccc31)[C@@H](CO)N2C(=O)c1ccccn1,/,12,/,/,/
CC1(C)CC(=O)C=C(c2cc3ccccc3s2)C1,-8,19,10,2,35
Cc1cccc(NC(=O)c2sc3nc(-c4ccc(F)cc4)cn3c2C)n1,-3,20,/,-1,13
COc1ccc2oc(C(=O)Nc3nccs3)c(C)c2c1,77*,32,50*,2,73
CC(=O)c1c(C)[nH]c(C(=O)OCC(=O)N2CCc3ccccc32)c1C,11,54*,0,4,53
COc1ccc(/C=C2\NC(=S)N(CC3CCCO3)C2=O)c(OC)c1 (stereo unspecified),10,48*,18,2,52
Cc1cc(C)c(C(=O)c2cccs2)c(C)c1,/,-8,-2,-1,-7
c1cnc2nc(-c3ccc4c(c3)OCO4)cn2c1,64*,?,-2,4,87*
CC1=NN(C(N)=S)C(=O)C1N=Nc1ccccc1O (stereo unspecified),47*,-3,0,3,/
COc1ccc2nc(Nc3ccccc3)sc2c1,6,37,14,6,95*
Cc1noc(C)c1C(=O)Nc1nc2ccc(F)cc2s1,35,52*,59*,4,66
C[C@@H]1CN([C@@H](C)CO)C(=O)Cc2cc(NC(=O)Nc3ccc(C(F)(F)F)cc3)ccc2O[C@@H]1CN(C)Cc1ccncc1,/,-3,/,/,/
Cc1c(S(=O)(=O)N2CCCC2)c(=O)n(C)c(=O)n1C,0,-2,-1,0,-2
COc1ccc(CN(C)C[C@H]2Oc3c(NC(=O)c4nc5ccccc5s4)cccc3C(=O)N([C@H](C)CO)C[C@@H]2C)cc1,/,-7,/,/,/
COc1cccc(-c2ccc3c(c2)[C@@H]2[C@@H](CCN2S(=O)(=O)c2ccccc2C)[C@H](CO)N3C)c1,/,12,/,/,/
CC(C)(C)OC(=O)NNC(=S)NC1CCCCC1,2,/,46*,0,4
C[C@@H]1CN([C@H](C)CO)C(=O)c2cc(NC(=O)Nc3cccc4ccccc34)ccc2O[C@@H](C)CCCCO[C@H]1CN(C)C(=O)c1ccccc1,/,7,/,/,/
O=C1CCC(C(=O)N2CCSCC2)CN1CCc1ccccc1 (stereo unspecified),1,0,-4,2,2
Cc1ccnc(SCC(=O)c2cccs2)n1,0,/,44*,7,93*
c1cnc(SCCOc2cccc3ccccc23)nc1,8,/,/,5,106*
Cc1ccc(C(=O)CCC2CCCC2=O)cc1 (stereo unspecified),2,57*,/,2,33
COc1ccc(NC(=O)Nc2ccc3c(c2)C(=O)N([C@@H](C)CO)C[C@@H](C)[C@@H](CN(C)C(=O)NC(C)C)OCCCC[C@H](C)O3)cc1,/,6,/,/,/
SMILES,AHR activator,esBAF inh,Wnt act,GAA850 FXN act,MITF TRPM1 HTS
NC(=O)c1oc2ccccc2c1NC(=O)C1CCCCC1,5,0,-6,1,-11
C[C@@H]1CCCCO[C@@H](CN(C)Cc2ccc(C(F)(F)F)cc2)[C@@H](C)CN([C@@H](C)CO)C(=O)c2cc(NC(=O)Nc3ccc(F)cc3)ccc2O1,/,-6,/,/,/
O=C(Nc1cc2c3c(c1)CC(=O)N3CCC2)c1ccc(F)cc1,47*,/,1,2,16
C=CCn1cnc2c(nnn2-c2cc(C)cc(C)c2)c1=O,10,/,-2,3,-2
COC(=O)c1ccc(/C=C(\C#N)C(=O)NC(C)c2ccccc2)cc1 (stereo unspecified),-1,/,-5,2,-81
NNC(=O)c1nc(Cl)c(Cl)c(N)c1Cl,77*,/,5,1,-16
O=[N+]([O-])c1cccc(-c2nnc(-c3ccccc3F)o2)c1,/,40,49*,1,/
COC(=O)/C(=C\c1ccc(O)cc1)c1nc2ccccc2[nH]1,5,/,5,2,3
CC(=O)c1cc2c(cc1NC(=O)C1CN(C(C)=O)c3ccccc3O1)OCO2 (stereo unspecified),53*,18,3,1,-3
N/C(=N\c1nc2ccccc2o1)NC(=O)c1cccc(Cl)c1,31,/,11,1,/
CC(C)Sc1nnc(Nc2ccccc2)s1,18,43*,-3,3,77
COc1ccccc1/C=N/n1c(N)c(S(=O)(=O)c2cccs2)c2nc3ccccc3nc21,6,41*,/,0,/
O=C(Nc1cccc(Cl)c1)C1=Cc2cc(Cl)ccc2OC1,-3,9,/,-1,18
CO[C@H]1CN(C)C(=O)c2cc(NC(=O)C3CCCCC3)ccc2OC[C@@H](C)N(C)C[C@H]1C,/,3,/,/,/
Cc1ccccc1NC(=S)c1nc2ccccc2[nH]1,47*,49*,-2,6,17
Cc1ccc2oc3nc(C)c(C(=O)O)cc3c(=O)c2c1,2,/,/,2,-9
Cc1ccc(NC(=O)COC(=O)c2nn(-c3ccc(Cl)cc3)cc2O)cc1,3,49*,5,0,31
COc1ccc(S(=O)(=O)N(C)C[C@@H]2OCCCC[C@@H](C)Oc3ccc(NC(=O)C4CCCCC4)cc3C(=O)N([C@@H](C)CO)C[C@@H]2C)cc1,/,21,/,/,/
Cc1cccc(NC(=O)c2ccccc2NC(=O)c2ccco2)c1,46,8,1,0,17
C(=N\Nc1nc2ccccc2[nH]1)/c1ccccn1,/,/,21,-9,-82
COc1cccc(Nc2ncnc3sccc23)c1,52*,59*,9,3,72
NC(=O)c1cccc(-c2csc(C(O)c3ccccc3)n2)c1 (stereo unspecified),/,12,2,4,/
COCCn1c(C)cc(/C=C2\NC(=S)N(C)C2=O)c1C,57*,/,-1,2,19
C[C@@H]1CCCCO[C@@H](CN(C)Cc2ccc(C(=O)O)cc2)[C@H](C)CN([C@@H](C)CO)C(=O)c2cc(NC(=O)CCCN(C)C)ccc2O1,/,-7,/,/,/
COc1ccc(CN(C)C[C@@H]2Oc3ccc(NC(=O)c4ccncc4)cc3CC(=O)N([C@@H](C)CO)C[C@@H]2C)cc1,/,-1,/,/,/
SMILES,AHR activator,esBAF inh,Wnt act,GAA850 FXN act,MITF TRPM1 HTS
C[C@@H]1CCCCO[C@H](CN(C)C(=O)Nc2cccc3ccccc23)[C@H](C)CN([C@@H](C)CO)C(=O)c2cc(NC(=O)Nc3ccc(F)cc3)ccc2O1,/,5,/,/,/
CCOc1ccc(NC(=O)c2ccc(CC)s2)c([N+](=O)[O-])c1,-5,50*,5,4,79
Cc1ccc(NS(=O)(=O)c2cc(NC(=O)c3ccc4c(c3)NC(=O)CS4)ccc2Cl)c(C)c1,54*,/,/,4,8
Cc1ccc(O)c(C(=O)c2cnn(-c3ccccc3)c2)c1,8,50*,14,0,8
CCOC(=O)c1sc(NC(=O)c2ccc(OC)cc2)nc1C,-4,47*,7,1,22
CCCCN(C)S(=O)(=O)c1ccc(C(=O)N=c2sc3cc(NC(C)=O)ccc3n2C)cc1,0,/,39*,1,2
